Bioassay records: PubChem BioAssay, National Center for Advancing Translational Sciences (NCATS)
In the library only some 17% were active in any assay of this set; here they are far more common.
DT40 TDP1 no CPT – qHTS for Inhibitors of human tyrosyl-DNA phosphodiesterase 1 (TDP1): qHTS in cells in absence of CPT; AID 686978, 2013; hit rate 15% among 420,000; Potency, µM (series often up to 46.2 µM), hits mostly inhibitors; DT40 Tdp1-/- hTDP1 cells, no CPT, ATP luminescence, 48 h; also: nearly all actives have a fitted effect of over 55% in size
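Growth of hTDP1-complemented DT40 Tdp1-knockout cells is measured by ATP luminescence after at least 48 hr compound exposure at 37 °C, with DMSO substituting for the 20 nM CPT used in the parallel screen.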
TDP1 block – qHTS Assay for Inhibitors of Tyrosyl-DNA Phosphodiesterase (TDP1); Potency, µM (highest dose often 130 µM), hits mostly inhibitors; Tyrosyl-DNA phosphodiesterase 1 (Homo sapiens), Q9NUW8; hit rate 0.28% among 350,000; recombinant TDP1, AlphaScreen DNA substrate cleavage; AID 485290, 2010; also: nearly all actives have a fitted effect of over 40% in size
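Recombinant E. coli-expressed Tdp1 (1 nM) preincubated with compound 15 min at RT, then 5'-biotin/3'-phosphotyrosine-FITC DNA substrate (15 nM) added for 5 min. AlphaScreen beads (10 ug/ml) added, 10 min RT; tyrosine-FITC cleavage read as signal loss.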
ClpP mod – qHTS Assay for Activators of ClpP; purified B. subtilis ClpP, FRET peptide cleavage, 20 min; Potency, µM (titrated, usually from 57.5 µM); ATP-dependent Clp protease proteolytic subunit (Bacillus subtilis (strain 168)), P80244; hit rate 1.9% among 340,000; AID 651965, 2013; active = well fitted falling curve with a large enough effect; inconclusive = small, poorly fitted or top-dose-only effect; inactive = no such curve, though single readings can be large or run the other way; also: the source files actives as falling curves though it sought activators and does not explain the sign; nearly all actives have a fitted effect of over 65% in size
Target sequence (P80244 whole entry, looked up): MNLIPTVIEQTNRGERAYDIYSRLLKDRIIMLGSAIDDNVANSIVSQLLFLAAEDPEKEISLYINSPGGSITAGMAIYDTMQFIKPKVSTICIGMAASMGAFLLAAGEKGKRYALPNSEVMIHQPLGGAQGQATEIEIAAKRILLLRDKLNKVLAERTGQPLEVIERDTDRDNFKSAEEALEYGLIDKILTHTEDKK
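ClpP 10 microg/mL final, pH 8 Tris/KCl buffer with BSA, glycerol, Tween-20; compound pinned in; FRET-FV substrate; RT 20 min; Ex320/Em430; ΔFRET vs ADEP 5.8 microM, DMSO, no enzyme.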
TDP1 cell CPT – qHTS for Inhibitors of human tyrosyl-DNA phosphodiesterase 1 (TDP1): qHTS in cells in presence of CPT. chicken DT40 Tdp1-/-;hTDP1 cells + 20 nM CPT, ATP luminescence, 48 h. Potency, µM (highest dose often 46.2 µM), actives largely listed as inhibitors. hit rate 12% among 420,000; also: nearly all actives have a fitted effect of over 55% in size
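Cell growth measured by CellTiter-Glo luminescence after a minimum 48 h, 37 C compound exposure with 20 nM CPT in Tdp1-knockout DT40 cells stably expressing hTDP1, seeded 400/well; qHTS titration format.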
Numbers stand for hits; 0 = inactive; ? = inconclusive; - = not tested or not shown; ! = not confirmed by another sample. Unless noted, calls follow the shape of the dose curve; as a rule, active = well fitted curve in the direction sought with a large enough effect; inconclusive = small, poorly fitted or top-dose-only effect, or another doubt; inactive = no such curve, though single readings can be large; an effect the other way counts as inactive or inconclusive.

SMILES	DT40 TDP1 no CPT	TDP1 block	ClpP mod	TDP1 cell CPT
Cc1ccc(CNS(=O)(=O)c2c(C(=O)N3CCCCC3)c(C)n(C)c2C)cc1	0	0	0	0
ON=Cc1ccnc2ccccc12	?	-	0	0
COc1ccc2sc(N(CCCN(C)C)C(=O)c3ccc(S(=O)(=O)N4CCCC4)cc3)nc2c1	0	0	0	0
CC[C@H](C)C(C(=O)N1CCN(C(=O)OC(C)(C)C)CC1)n1cc(C(CC(C)C)NC(=O)OC(C)(C)C)nn1 (stereo not given in full)	?	0	0	23µM
O=C(NCCN1C(=O)S/C(=C\c2ccccc2)C1=O)C1CCN(S(=O)(=O)c2cccs2)CC1	18µM	0	0	13µM
CC(C)c1ccc(NC2CCCN(C(=O)c3cccs3)C2)cc1 (stereo not given)	?	0	0	21µM
Cc1c(C(=O)NCC2CCCO2)oc2ccc3c(c12)C(=O)CC(C)(C)O3 (stereo not given)	?	0	25.1µM	0
COc1ccc2sc(N(CCCN(C)C)C(=O)c3ccc(S(=O)(=O)N4CCc5ccccc5C4)cc3)nc2c1	4.6µM	0	0	4.1µM
CCCNC(=O)c1cnn(-c2ccc(C)c(C)c2)c1C1CCN(C(=O)OC(C)(C)C)CC1	23.1µM	0	0	?
O=C(Nc1cccc(C(F)(F)F)c1)C1CCCN(S(=O)(=O)c2cccc3nonc23)C1 (stereo not given)	?	0	0	?
Cc1ccc2[nH]c(CSc3nnc(COc4ccccc4C)n3C)cc(=O)c2c1	14.6µM	0	0	18.4µM
CCCCCNC(=O)c1ccc2c(c1)ncn2-c1cccc(C)c1	?	0	0	?
O=[N+]([O-])c1ccc(COc2ccc(CN3CCOCC3)cc2)cc1	23µM	-	0	?
O=C(CCS(=O)(=O)c1cccc2nsnc12)NC1CCCCC1	0	0	0	0
CCCCCn1c(=O)[nH]c2cc(C(=O)N3CCN(c4cccc(Cl)c4)CC3)ccc2c1=O	?	0	0	10.3µM
Cc1ccc(-c2nnn(CC(=O)N(Cc3cccs3)C(C(=O)NC3CCCCC3)c3ccco3)n2)o1 (stereo not given)	23µM	0	0	26µM
COc1ccccc1-c1nc(SCC(=O)N2CCOCC2)n[nH]1	0	0	-	0
CCOc1ccccc1NC(=O)Cc1coc2ccc(C)cc12	16µM	0	-	?
N#CN1CCC(NC(=O)c2cccc(F)c2)CC1	-	0	-	-
CC1CCC2(CC1)OCC1(CCC3(COC4(CCC(C)CC4)OC3)C1=O)CO2 (stereo not given)	0	0	-	0
COc1ccc(NC(=O)N2CCC3(CC2)CCN(C(=O)c2ccco2)CC3)cc1	0	-	-	0
CCOc1ccccc1CNC(=O)Cn1nc(N2CCN(c3ccccc3)CC2)ccc1=O	21µM	0	0	21µM
CCN(CC)CCCNC(=O)c1cc2c(-c3ccc(Cl)cc3)nn(C)c2s1	5.8µM	0	0	7.3µM
OC1COCOC1C(O)C1OCOCC1O (stereo not given)	0	-	-	0
CC[C@H](C)[C@H](NC(=O)[C@@H]1CCCN1C(=O)[C@H](C)NC(=O)[C@H](CC(N)=O)NC(=O)[C@@H]1CCCN1C(=O)[C@@H]1CCCN1C(=O)[C@H](CCCN=C(N)N)NC(=O)[C@H](Cc1ccc(O)cc1)NC(=O)[C@H](C)NC(=O)[C@@H]1CCCN1C(=O)[C@@H]1CCCN1C(=O)[C@@H](N)[C@@H](C)O)C(=O)N[C@@H](CC(C)C)C(=O)O	-	0	-	-
SMILES	DT40 TDP1 no CPT	TDP1 block	ClpP mod	TDP1 cell CPT
COc1ccc(N2CCN(C(=O)CCS(=O)(=O)c3ccc4c(c3)NC(=O)C(C)S4)CC2)cc1 (stereo not given)	10.3µM	0	0	?
CCCNC(=O)C1(C)CCCN(C(=O)c2ccc3ccccc3c2)C1 (stereo not given)	?	-	0	0
COc1cc(-c2noc(CN3CCN(c4cccc(Cl)c4)CC3)n2)cc(OC)c1OC	21µM	0	0	16µM
O=C(CCS(=O)(=O)c1ccccc1)NNC(=O)CSc1ccccc1F	0	0	0	0
Cc1ccc(-n2c(C)nc3c(cnn3-c3ccccc3)c2=O)cc1	-	0	0	-
O=C1CN(C(=O)NCCC(=O)NC2CCCCC2)c2ccccc2N1	0	0	0	0
Cc1cccc(N2CC(C(=O)OCC(=O)Nc3sccc3C(N)=O)CC2=O)c1C (stereo not given)	0	0	-	0
CCn1c(SCC(=O)N2CCCc3ccccc32)nc2cccnc21	18.4µM	0	0	?
Cc1cccc(C(=O)NC(=O)Nc2ccc(-n3nc(C(F)(F)F)cc3C(F)(F)F)cc2)c1	0	0	0	0
Cc1occc1-c1nnc(SCC(=O)NC2CCC(C)CC2)o1 (stereo not given)	?	0	0	0
CCOC(=O)c1nnn(C(CC)C(=O)Nc2ccc(F)cc2)c1C(=O)OCC (stereo not given)	0	0	0	0
COc1ccc(C=C2C=C(C(C)(C)C)C(=O)C(C(C)(C)C)=C2)cc1OC	7.31µM	-	-	?
C[C@H](CO)N1C[C@H](C)[C@H](CN(C)Cc2cccc(O)c2)OCc2ccccc2-c2c(n(C)c3ccccc23)C1=O	?	-	0	?
COc1ccccc1/C=C/C=N/n1c(COc2ccccc2)n[nH]c1=S	15µM	0	0	?
Cc1cc2c(nn1)CCC/C2=N\O	0	0	17.8µM	0
CC(C)CC(=O)Nc1c(C(=O)N2CCN(c3ccccc3F)CC2)oc2ccccc12	10µM	0	0	13µM
Cc1ccc(NS(=O)(=O)c2ccc3c(c2)NC(=O)CCS3)c(C)c1	?	0	0	23µM
COC(=O)c1ccc(NC(=O)c2cc(-c3ccccn3)nc3ccccc23)cc1	0	0	0	0
Cc1ccccc1CSc1ccc(S(=O)(=O)N2CCCC2)cn1	?	0	0	0
CN(C)c1ccc(-c2ccnc3c2CC(C)(C(=O)NCc2ccco2)O3)cc1 (stereo not given)	6.5µM	-	0	4.1µM
CCc1nc2c(OCCC3CCCCC3)cccn2c1N(C)C(=O)c1ccc(OC)cc1	21µM	-	0	?
CC(=O)N1N=C(c2ccccc2)OC1(C)CC(=O)Nc1ccccc1 (stereo not given)	0	0	0	0
CCn1cc(CNC(=O)c2cc(-c3ccc(C)c(C)c3)nc3ccccc23)c(C)n1	16µM	0	?	15µM
CCCc1nc(N2CCOCC2)c(C#N)c2c1CCCC2	?	0	32µM	0
CCOC(=O)c1cc(C)n(Cc2ccc(OCC)c(OC)c2)c1C	?	0	0	11µM
CC1(C)CC(=O)c2cc(C(=O)Nc3ccc(Br)cc3)c(=O)n(-c3ccc(Cl)cc3)c2C1	0	-	0	0
COCCCN(C(=O)c1ccccc1F)c1nc(-c2ccc(OC)cc2)cs1	?	0	0	?
CC(=O)c1ccc(NC(=O)CCc2c(C)nn(-c3ccc4nncn4n3)c2C)cc1	?	0	0	?
O=C(Cc1cccc2ccccc12)NCC(=O)N1CCN(CC(=O)Nc2ccc(F)cc2)CC1	18.4µM	-	0	?
C/C(=N/NC(N)=S)c1ccc(Br)s1	4.61µM	0	-	8.2µM
